Results published in the supplement of paper PMC8728848.
About 410 targets per protein were measured; listed, in parts, are those with the strongest signals and a random draw of the rest.

Legend:
Test in all cases: glycan array binding signal (z-score within array); higher = stronger binding
Settings in all cases: glycan notation: IUPAC condensed, linker removed; mutation: N288D, K313I
[1] = molecular target: GlcNAc(b1-2)[GlcNAc(b1-4)]Man(a1-3)[GlcNAc(b1-4)][GlcNAc(b1-2)[GlcNAc(b1-6)]Man(a1-6)]Man(b1-4)GlcNAc(b1-4)[Fuc(a1-6)]GlcNAc
Summary of the method: (§1)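 Glycan array data were curated from 3228 arrays in the Consortium for Functional Glycomics database and kept only where the protein sequence was available. Glycan names were converted to IUPAC-condensed notation, and columns mapping to the same glycan were averaged. The binding signal is a within-array Z-score, averaged across arrays of the same protein sequence at different concentrations or buffers and across linkers. Negative Z-scores can be read as non-binding.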

[2] = molecular target: GlcNAc(b1-2)[GlcNAc(b1-6)]Man(a1-6)[GlcNAc(b1-2)Man(a1-3)]Man(b1-4)GlcNAc(b1-4)GlcNAc
Summary of the method: as §1

[3] = molecular target: GlcNAc(b1-2)[GlcNAc(b1-6)]Man(a1-6)[GlcNAc(b1-4)][GlcNAc(b1-2)Man(a1-3)]Man(b1-4)GlcNAc(b1-4)GlcNAc
Summary of the method: as §1

[4] = molecular target: GlcNAc(b1-3)Gal(b1-4)GlcNAc
Summary of the method: as §1

[5] = molecular target: GlcNAc(b1-3)Gal(b1-4)GlcNAc(b1-2)[GlcNAc(b1-3)Gal(b1-4)GlcNAc(b1-6)]Man(a1-6)[GlcNAc(b1-3)Gal(b1-4)GlcNAc(b1-2)Man(a1-3)]Man(b1-4)GlcNAc(b1-4)GlcNAc
Summary of the method: as §1

[6] = molecular target: GlcNAc(b1-3)Gal(b1-4)GlcNAc(b1-3)Gal(b1-4)GlcNAc(b1-2)[GlcNAc(b1-3)Gal(b1-4)GlcNAc(b1-3)Gal(b1-4)GlcNAc(b1-6)]Man(a1-6)[GlcNAc(b1-3)Gal(b1-4)GlcNAc(b1-3)Gal(b1-4)GlcNAc(b1-2)Man(a1-3)]Man(b1-4)GlcNAc(b1-4)[Fuc(a1-6)]GlcNAc
Summary of the method: as §1

[7] = molecular target: GlcNAc(b1-3)Gal(b1-4)GlcNAc(b1-3)Gal(b1-4)GlcNAc(b1-3)Gal(b1-4)GlcNAc(b1-2)[GlcNAc(b1-3)Gal(b1-4)GlcNAc(b1-3)Gal(b1-4)GlcNAc(b1-3)Gal(b1-4)GlcNAc(b1-6)]Man(a1-6)[GlcNAc(b1-3)Gal(b1-4)GlcNAc(b1-3)Gal(b1-4)GlcNAc(b1-3)Gal(b1-4)GlcNAc(b1-2)Man(a1-3)]Man(b1-4)GlcNAc(b1-4)[Fuc(a1-6)]GlcNAc
Summary of the method: as §1

[8] = molecular target: GlcNAc(b1-3)Gal(b1-4)GlcNAc(b1-3)Gal(b1-4)GlcNAc(b1-3)Gal(b1-4)GlcNAc(b1-3)Gal(b1-4)GlcNAc(b1-2)Man(a1-3)[GlcNAc(b1-3)Gal(b1-4)GlcNAc(b1-3)Gal(b1-4)GlcNAc(b1-3)Gal(b1-4)GlcNAc(b1-3)Gal(b1-4)GlcNAc(b1-2)Man(a1-6)]Man(b1-4)GlcNAc(b1-4)[Fuc(a1-6)]GlcNAc
Summary of the method: as §1

[9] = molecular target: GlcNAc(b1-3)Gal(b1-4)GlcNAc(b1-6)[GlcNAc(b1-3)]Gal(b1-4)GlcNAc
Summary of the method: as §1

GlcNAc(b1-3)GalNAc = molecular target: GlcNAc(b1-3)GalNAc
Summary of the method: as §1

[10] = molecular target: GlcNAc(b1-3)[GlcNAc(b1-6)]Gal(b1-4)GlcNAc
Summary of the method: as §1

Kdn(a2-3)Gal(b1-3)GlcNAc = molecular target: Kdn(a2-3)Gal(b1-3)GlcNAc
Summary of the method: as §1

[11] = molecular target: Neu5Ac(a2-3)Gal(b1-3)GlcNAc(b1-6)GalNAc
Summary of the method: as §1

[12] = molecular target: Neu5Ac(a2-3)Gal(b1-3)[Fuc(a1-4)]GlcNAc(b1-3)Gal(b1-3)[Fuc(a1-4)]GlcNAc
Summary of the method: as §1

[13] = molecular target: Neu5Ac(a2-3)Gal(b1-3)[Neu5Ac(a2-6)]GlcNAc(b1-3)[Fuc(a1-3)[Gal(b1-4)]GlcNAc(b1-6)]Gal(b1-4)Glc
Summary of the method: as §1

[14] = molecular target: Neu5Ac(a2-3)Gal(b1-4)GlcNAc(b1-6)GalNAc
Summary of the method: as §1

[15] = molecular target: Neu5Ac(a2-3)Gal(b1-4)GlcNAc6S
Summary of the method: as §1

[16] = molecular target: Neu5Ac(a2-3)Gal(b1-4)[Fuc(a1-3)]GlcNAc(b1-2)Man
Summary of the method: as §1

[17] = molecular target: Neu5Ac(a2-3)Gal(b1-4)[Fuc(a1-3)]GlcNAc(b1-3)Gal
Summary of the method: as §1

[18] = molecular target: Neu5Ac(a2-3)Gal(b1-4)[Fuc(a1-3)]GlcNAc(b1-3)GalNAc
Summary of the method: as §1

[19] = molecular target: Neu5Ac(a2-6)Gal(b1-4)GlcNAc(b1-2)Man(a1-6)[GlcNAc(b1-2)Man(a1-3)]Man(b1-4)GlcNAc(b1-4)GlcNAc
Summary of the method: as §1

[20] = molecular target: Neu5Ac(a2-6)Gal(b1-4)GlcNAc(b1-2)Man(a1-6)[Man(a1-3)]Man(b1-4)GlcNAc(b1-4)GlcNAc
Summary of the method: as §1

[21] = molecular target: Neu5Ac(a2-6)Gal(b1-4)GlcNAc(b1-3)Gal(b1-4)GlcNAc(b1-6)[Gal(b1-3)]GalNAc
Summary of the method: as §1

[22] = molecular target: Neu5Ac(a2-6)Gal(b1-4)GlcNAc(b1-6)GalNAc
Summary of the method: as §1

[23] = molecular target: Neu5Ac(a2-8)Neu5Ac(a2-8)Neu5Ac(a2-8)Neu5Ac(a2-3)[GalNAc(b1-4)]Gal(b1-4)Glc
Summary of the method: as §1

Neu5Ac(b2-6)GalNAc = molecular target: Neu5Ac(b2-6)GalNAc
Summary of the method: as §1

[24] = molecular target: Neu5Ac9Ac(a2-3)Gal(b1-4)GlcNAc
Summary of the method: as §1

B1: Langerin (Homo sapiens), Q9UJ71 (protein)
chain: STLNAQIPELKSDLEKASALNTKIRALQGSLENMSKLLKRQNDILQVVSQGWKYFKGNFYYFSLIPKTWYSAEQFCVSRNSHLTSVTSESEQEFLYKTAGGLIYWIGLTKAGMEGDWSWVDDTPFNKVQSARFWIPGEPNDAGNNEHCGNIKAPSLQAWNDAPCDITFLFICKRPYVPSEP
In the case of B1, the “glycan array binding signal (z-score)” value [1] is reported as 1.91, the “glycan array binding signal (z-score)” value [2] is reported as -0.239 and the “glycan array binding signal (z-score)” value [3] is reported as 0.046. The “glycan array binding signal (z-score)” value [4] was 1.72, the “glycan array binding signal (z-score)” value [5] was 2.14 and the “glycan array binding signal (z-score)” value [6] was 16.7. For the same binder, the “glycan array binding signal (z-score)” value [7] was 0.284, the “glycan array binding signal (z-score)” value [8] was 2.34 and the “glycan array binding signal (z-score)” value [9] was 5.4. For the same binder, the “glycan array binding signal (z-score)” value (GlcNAc(b1-3)GalNAc) was -0.205, the “glycan array binding signal (z-score)” value [10] was 4.87 and the “glycan array binding signal (z-score)” value (Kdn(a2-3)Gal(b1-3)GlcNAc) was -0.115. For the same binder, the “glycan array binding signal (z-score)” value [11] was -0.092, the “glycan array binding signal (z-score)” value [12] was -0.088 and the “glycan array binding signal (z-score)” value [13] was -0.298. The “glycan array binding signal (z-score)” value [14] was -0.165, the “glycan array binding signal (z-score)” value [15] was -0.294 and the “glycan array binding signal (z-score)” value [16] was -0.159. For the same binder, the “glycan array binding signal (z-score)” value [17] was -0.338, the “glycan array binding signal (z-score)” value [18] was 0.034 and the “glycan array binding signal (z-score)” value [19] was -0.278. The “glycan array binding signal (z-score)” value [20] was -0.187, the “glycan array binding signal (z-score)” value [21] was -0.179 and the “glycan array binding signal (z-score)” value [22] was 0.078. For the same binder, the “glycan array binding signal (z-score)” value [23] was -0.254, the “glycan array binding signal (z-score)” value (Neu5Ac(b2-6)GalNAc) was -0.196 and the “glycan array binding signal (z-score)” value [24] was -0.434.
